In PubChem BioAssay (NCATS):
Unmarked numbers belong to inactive results. Inconclusive results are not listed. Active and inactive are the calls of the source. Unless noted, the call rests on the fitted dose curve; in most records, active means well fitted curve in the direction sought with a large enough effect; inconclusive means small, poorly fitted or top-dose-only effect, or another doubt; inactive means no such curve, though single readings can be large; an effect the other way counts as inactive or inconclusive.

Key:
[1] = biological target: Lysosomal acid glucosylceramidase (Homo sapiens) (UniProt P04062); assay: Glucocerebrosidase-p2 (AID 348; in the data active means potency below about 10 µM; further: potency means the concentration at half of the fitted maximal effect); settings: purified GBA, blue fluorogenic substrate, 40 min
Sequence of Lysosomal acid glucosylceramidase (Homo sapiens) (P04062 whole entry, looked up): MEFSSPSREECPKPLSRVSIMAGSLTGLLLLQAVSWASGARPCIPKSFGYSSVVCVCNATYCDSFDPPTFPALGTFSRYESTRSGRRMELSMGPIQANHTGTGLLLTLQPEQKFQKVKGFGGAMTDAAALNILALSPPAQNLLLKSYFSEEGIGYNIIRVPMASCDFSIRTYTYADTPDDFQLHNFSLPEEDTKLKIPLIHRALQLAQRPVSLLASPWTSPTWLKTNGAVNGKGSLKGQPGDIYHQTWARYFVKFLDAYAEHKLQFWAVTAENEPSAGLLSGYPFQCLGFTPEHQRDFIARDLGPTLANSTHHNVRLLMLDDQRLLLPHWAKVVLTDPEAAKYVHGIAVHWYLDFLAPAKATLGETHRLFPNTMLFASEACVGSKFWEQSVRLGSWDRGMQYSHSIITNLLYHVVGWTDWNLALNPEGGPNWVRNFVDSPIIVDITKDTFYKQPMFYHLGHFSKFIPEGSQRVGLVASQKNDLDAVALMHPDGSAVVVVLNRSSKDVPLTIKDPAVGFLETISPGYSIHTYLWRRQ
In short: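 Compounds titrated from 0.6 nM upwards against 0.2 nM enzyme in pH 5.9 citric acid/KH2PO4, taurocholate, tween-20; blue fluorogenic substrate 80 uM, 40 min room temperature, stopped and read Ex 365/Em 440 for AC50.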

[2] = AP1 Signaling Pathway (AID 357; active means well fitted curve in either direction with a large enough effect, not every such curve was filed as active;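 further: ME-180 reporter cells stimulated with EGF at its EC50 level; on the % scale 0 is the no-effect control and ±100 the full control effect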); settings: ME-180 AP-1-bla reporter, EGF-induced, beta-lactamase ratio, 5 h; at 7.69 µM (top of the series) unless noted
In short: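 Cells are seeded overnight, exposed to compound titrations and an EC50 level of EGF for 5 hours at 37 °C, then loaded with CCF4 dye for 2.5 hours. Beta-lactamase activity under the AP-1 element is read as a blue/green ratio.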

[3] = biological target: Cytochrome P450 1A2 (Homo sapiens) (UniProt P05177); assay: p450-cyp1a2 (AID 410; calls by dose curve; further: potency means the concentration at half of the fitted maximal effect); settings: recombinant CYP1A2, luciferin-ME demethylation, luminescence; series mostly up to 57 µM
Sequence of Cytochrome P450 1A2 (Homo sapiens) (P05177 whole entry, looked up): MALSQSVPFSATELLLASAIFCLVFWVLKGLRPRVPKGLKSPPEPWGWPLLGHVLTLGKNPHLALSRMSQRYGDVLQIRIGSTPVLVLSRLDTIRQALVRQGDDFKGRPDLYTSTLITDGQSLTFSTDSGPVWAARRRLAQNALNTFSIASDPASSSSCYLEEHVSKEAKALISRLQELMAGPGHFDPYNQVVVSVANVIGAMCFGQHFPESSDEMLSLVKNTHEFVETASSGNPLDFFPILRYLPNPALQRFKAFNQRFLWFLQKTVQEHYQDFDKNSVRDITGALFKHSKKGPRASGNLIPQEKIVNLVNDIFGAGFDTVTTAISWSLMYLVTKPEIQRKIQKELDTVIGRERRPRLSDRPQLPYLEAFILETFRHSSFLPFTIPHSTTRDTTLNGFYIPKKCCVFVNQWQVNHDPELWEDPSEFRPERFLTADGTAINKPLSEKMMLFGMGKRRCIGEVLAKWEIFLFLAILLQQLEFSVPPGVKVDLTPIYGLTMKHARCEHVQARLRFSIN
In short: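 Human CYP1A2 (20nM) demethylated Luciferin-ME at its Km (100uM) in 100mM KPO4. After 10 min compound preincubation, NADPH regeneration ran the reaction 60 min at room temperature. Luciferin was read by luminescence, normalized to 57 uM furafylline.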

[4] = NFAT Signaling Pathway (AID 444; active means well fitted curve in either direction with a large enough effect, not every such curve was filed as active;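 further: carbachol stimulus at about its EC50 of 1 µM final; on the % scale 0 is the no-effect control and ±100 the full control effect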); settings: Jurkat NFAT-bla M1, carbachol, beta-lactamase ratio, 5 h; at 7.69 µM (top of the series) unless noted
In short: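 Read-out: CCF4 FRET ratio (460 nm/530 nm) after 1 h RT dye loading, used for %activity and AC50 from titration series. Cells: Jurkat NFAT-β-lactamase/M1 line, treated with compound plus 1 uM carbachol for 5 h, 37 °C.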

[5] = Stat Signaling Pathway (AID 446; active means well fitted curve in either direction with a large enough effect, not every such curve was filed as active;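 further: ME-180 cervical cancer cells given 40 pM IL-6 alongside compound; SIE-controlled beta-lactamase reporter measured as 460/530 nm FRET emission ratio; on the % scale 0 is the no-effect control and ±100 the full control effect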); settings: ME-180 SIE beta-lactamase reporter, IL-6 stimulated, 5 h; at 7.69 µM (top of the series) unless noted
In short: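 ME-180 SIE-bla cells; overnight plating; cpd + IL-6 40 pM, 5 h, 37 C; LiveBLAzer 2.5 h RT; 460/530 nm emission ratio. Normalized to 300 pM IL-6 and 125 nM JAK inhibitor controls.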

[6] = biological target: Glucocorticoid receptor (Homo sapiens) (UniProt P04150); assay: GR-GFP Redistribution (AID 450;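 active means compounds whose dose series gives a full or clear partial fitted curve of increased nuclear translocation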; further: potency means the concentration at half of the fitted maximal effect); settings: U2OS GR-GFP nuclear translocation, laser cytometry, 2 h
Sequence of Glucocorticoid receptor (Homo sapiens) (P04150 whole entry, looked up, the tested form may be a part): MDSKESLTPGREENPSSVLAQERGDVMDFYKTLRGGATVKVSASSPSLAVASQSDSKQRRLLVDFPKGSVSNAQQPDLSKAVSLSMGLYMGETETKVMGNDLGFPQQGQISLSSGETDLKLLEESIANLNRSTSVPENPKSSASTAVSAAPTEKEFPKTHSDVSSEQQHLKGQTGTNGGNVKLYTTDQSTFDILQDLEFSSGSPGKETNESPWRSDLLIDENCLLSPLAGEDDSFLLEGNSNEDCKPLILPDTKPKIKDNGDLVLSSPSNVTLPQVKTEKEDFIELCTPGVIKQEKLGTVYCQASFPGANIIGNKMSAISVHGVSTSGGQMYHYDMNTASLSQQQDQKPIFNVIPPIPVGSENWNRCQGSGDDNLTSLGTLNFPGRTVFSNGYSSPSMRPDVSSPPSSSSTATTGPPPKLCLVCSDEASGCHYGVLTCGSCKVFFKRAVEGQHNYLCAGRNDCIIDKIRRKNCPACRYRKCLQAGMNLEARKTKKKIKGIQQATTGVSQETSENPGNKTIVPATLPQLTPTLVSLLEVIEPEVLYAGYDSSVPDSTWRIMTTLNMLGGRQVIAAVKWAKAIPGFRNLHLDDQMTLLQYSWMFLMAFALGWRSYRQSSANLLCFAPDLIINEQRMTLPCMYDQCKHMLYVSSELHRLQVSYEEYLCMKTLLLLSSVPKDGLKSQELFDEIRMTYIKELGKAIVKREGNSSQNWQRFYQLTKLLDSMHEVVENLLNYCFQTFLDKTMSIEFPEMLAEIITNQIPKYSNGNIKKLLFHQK

[7] = biological target: Glucocorticoid receptor (Homo sapiens) (UniProt P04150); assay: GR-EFC Redistribution (AID 451; calls by dose curve; further: potency means the concentration at half of the fitted maximal effect); settings: CHO-K1 GR-EFC translocation, beta-gal luminescence, 2 h
In short: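 Translocation of GR-ED fusion to nuclear EA restores b-gal, read by luminescence after 1 h room-temperature detection. Engineered CHO-K1 biosensor cells, 1,000/well, exposed 2 h at 37 C to titrations up to 46 uM final.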

[8] = biological target: Mitogen-activated protein kinase 10 (Mus musculus) (UniProt Q61831); assay: JNK3 AlphaScreen Assay (AID 530; active means well fitted curve in either direction with a large enough effect, not every such curve was filed as active;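 further: kinase came from lysate of stimulated human HepG2 cells; signal reports phosphorylation of biotinylated GST-cJun 1-79 at Ser73 with 10 µM ATP; on the % scale 0 is the no-effect control and ±100 the full control effect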); settings: JNK3 lysate, c-Jun phosphorylation; series mostly up to 57.1 µM
In short: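 Room-temperature AlphaScreen kinase assay; pre-activated HepG2 lysate as JNK3 source, biotin-GST-cJun(1-79) substrate, 10 uM ATP, compound 15 min preincubation.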

[9] = biological target: Cytochrome P450 3A4 (Homo sapiens) (UniProt P08684); assay: qHTS Assay for Activators of Cytochrome P450 3A4 (AID 885); settings: recombinant CYP3A4, Luciferin-PPXE luminescence, 60 min; series mostly up to 57.1 µM; further: nearly all actives have a fitted effect of over 65% in size
Sequence of Cytochrome P450 3A4 (Homo sapiens) (P08684 whole entry, looked up): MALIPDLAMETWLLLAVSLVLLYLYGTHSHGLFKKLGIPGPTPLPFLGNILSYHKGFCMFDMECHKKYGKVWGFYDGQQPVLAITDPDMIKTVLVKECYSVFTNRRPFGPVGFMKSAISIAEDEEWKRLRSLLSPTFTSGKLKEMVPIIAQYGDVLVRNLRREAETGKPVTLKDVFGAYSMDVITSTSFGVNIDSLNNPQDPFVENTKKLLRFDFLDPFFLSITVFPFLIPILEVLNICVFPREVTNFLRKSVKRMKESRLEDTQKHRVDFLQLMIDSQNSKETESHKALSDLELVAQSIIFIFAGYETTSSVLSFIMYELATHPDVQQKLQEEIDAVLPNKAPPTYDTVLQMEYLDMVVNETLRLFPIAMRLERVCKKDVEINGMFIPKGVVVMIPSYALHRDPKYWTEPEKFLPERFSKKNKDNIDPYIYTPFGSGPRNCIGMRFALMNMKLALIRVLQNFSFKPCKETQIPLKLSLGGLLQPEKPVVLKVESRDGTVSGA
In short: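 20nM CYP3A4 + 25uM Luciferin-PPXE (=KM), 200mM KPO4; cpd 10 min RT; NADPH regen, 60 min RT; stop w/ detection buffer, 20 min; luminescence. Normalized to 57 uM ketoconazole.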

[10] = biological target: Dual specificity protein kinase CLK4 (Homo sapiens) (UniProt Q9HAZ1); assay: qHTS Assay for Inhibitors of CDC-like Kinase 4 (Kinase-Glo Assay) (AID 1770); settings: recombinant Clk4, Kinase-Glo ATP depletion luminescence; series mostly up to 66.7 µM; further: nearly all actives have a fitted effect of over 65% in size; further: potency means the concentration at half of the fitted maximal effect
Sequence of Dual specificity protein kinase CLK4 (Homo sapiens) (Q9HAZ1 whole entry, looked up): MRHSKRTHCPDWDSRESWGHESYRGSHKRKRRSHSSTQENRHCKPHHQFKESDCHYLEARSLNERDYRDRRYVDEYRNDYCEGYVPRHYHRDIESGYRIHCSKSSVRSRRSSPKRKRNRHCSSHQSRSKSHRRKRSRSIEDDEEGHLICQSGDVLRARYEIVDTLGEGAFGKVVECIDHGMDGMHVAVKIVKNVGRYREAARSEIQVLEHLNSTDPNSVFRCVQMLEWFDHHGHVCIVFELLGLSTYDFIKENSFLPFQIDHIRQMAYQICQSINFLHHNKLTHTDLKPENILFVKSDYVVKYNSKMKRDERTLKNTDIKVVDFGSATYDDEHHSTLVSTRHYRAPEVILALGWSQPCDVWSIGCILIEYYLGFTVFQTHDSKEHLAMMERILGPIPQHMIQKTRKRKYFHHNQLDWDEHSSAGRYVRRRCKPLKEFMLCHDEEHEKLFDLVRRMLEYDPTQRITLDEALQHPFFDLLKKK
In short: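 Recombinant human Clk4 (25 nM) phosphorylated RS repeat peptide (100 uM) with 1 uM ATP in Tris pH 7.5/MgCl2/EGTA/DTT/Triton buffer for 4.5 h at room temperature. Residual ATP was quantified by Kinase-Glo luciferase luminescence.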

[11] = biological target: Dual specificity protein kinase CLK4 (Homo sapiens) (UniProt Q9HAZ1); assay: qHTS Assay for Inhibitors of CDC-like Kinase 4 (ADP-Glo Assay) (AID 1771); settings: recombinant CLK4, ADP-Glo luminescence; series mostly up to 80 µM; further: nearly all actives have a fitted effect of over 70% in size; further: potency means the concentration at half of the fitted maximal effect
In short: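 Clk4 (25 nM) was incubated 1 hr at room temperature with 100 uM RS repeat peptide and 1 uM ATP in buffer with 2 mM MgCl2, 0.5 mM EGTA, 2.5 mM DTT. ADP formed was quantified by ADP-Glo luminescence.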

[12] = biological target: Dual specificity protein kinase CLK4 (Homo sapiens) (UniProt Q9HAZ1); assay: qHTS Assay for Inhibitors of CDC-like Kinase 4 (ADP-FP Assay) (AID 1795); settings: Transcreener ADP fluorescence polarization; series mostly up to 50 µM; further: nearly all actives have a fitted effect of over 60% in size; further: potency means the concentration at half of the fitted maximal effect
In short: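 Recombinant human Clk4 (6.25 nM) phosphorylated RS repeat peptide (100 uM) with 1 uM ATP in Tris pH 7.5/MgCl2/EGTA/DTT/Triton buffer for one hour. ADP was quantified by Transcreener competitive fluorescence polarization against an ADP calibration curve.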

[13] = Primary qHTS for small molecule stabilizers of the endoplasmic reticulum resident proteome: Secreted ER Calcium Modulated Protein (SERCaMP) assay (AID 1508630); settings: SH-SY5Y GLuc-SERCaMP (Gaussia luciferase released on ER calcium loss) secretion, thapsigargin, luminescence; series mostly up to 38.4 µM; further: on the % scale 0 is the no-effect control and ±100 the full control effect
In short: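 GLuc-SERCaMP-expressing SH-SY5Y cells, pretreated 16 h with compound, are challenged with thapsigargin to empty ER calcium stores; after 4 h, coelenterazine is added directly to the medium and luminescence is imaged.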

[14] = biological target: 3',5'-cyclic-AMP phosphodiesterase 4B (Homo sapiens) (UniProt Q07343); assay: qHTS Assay for Inhibitors of PDE-IV (AID 607; active means well fitted activation curve with a large enough effect in the main read-out, with a control signal flat, not every such curve was filed as active; further: potency means the concentration at half of the fitted maximal effect); settings: HEK293 ACTOne CNG channel cells, membrane potential fluorescence; series mostly up to 22.9 µM
Sequence of 3',5'-cyclic-AMP phosphodiesterase 4B (Homo sapiens) (Q07343 whole entry, looked up): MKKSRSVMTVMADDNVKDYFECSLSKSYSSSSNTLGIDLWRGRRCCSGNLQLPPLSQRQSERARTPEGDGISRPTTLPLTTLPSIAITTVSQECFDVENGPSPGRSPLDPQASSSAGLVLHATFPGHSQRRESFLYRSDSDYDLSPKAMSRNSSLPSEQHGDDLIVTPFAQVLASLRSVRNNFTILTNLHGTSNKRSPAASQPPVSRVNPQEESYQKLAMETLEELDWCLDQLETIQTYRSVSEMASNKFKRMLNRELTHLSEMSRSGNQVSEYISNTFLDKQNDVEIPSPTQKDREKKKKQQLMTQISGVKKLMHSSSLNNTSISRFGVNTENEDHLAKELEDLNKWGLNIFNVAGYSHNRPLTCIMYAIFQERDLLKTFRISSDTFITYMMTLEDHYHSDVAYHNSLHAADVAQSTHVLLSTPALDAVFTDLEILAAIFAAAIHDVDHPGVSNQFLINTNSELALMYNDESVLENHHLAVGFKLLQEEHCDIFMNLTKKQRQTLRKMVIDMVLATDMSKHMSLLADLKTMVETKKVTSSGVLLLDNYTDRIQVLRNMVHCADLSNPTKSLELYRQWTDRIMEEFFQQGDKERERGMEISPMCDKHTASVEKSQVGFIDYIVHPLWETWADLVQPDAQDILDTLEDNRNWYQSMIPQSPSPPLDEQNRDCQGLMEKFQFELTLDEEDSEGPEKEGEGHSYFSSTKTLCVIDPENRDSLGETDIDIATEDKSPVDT
In short: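 ACTOne HEK293 cells carry a modified cAMP-gated CNG channel and express endogenous PDE4; plated 1000 cells/well, compounds up to 22.9 uM final. Membrane-potential dye fluorescence (ex 535/em 590) was read; parental cells received 10 uM forskolin + 100 uM RO 20-1724.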

[15] = biological target: Cytochrome P450 3A4 (Homo sapiens) (UniProt P08684); assay: qHTS Assay for Inhibitors and Substrates of Cytochrome P450 3A4 (AID 884); settings: recombinant CYP3A4, Luciferin-PPXE luminescence; series mostly up to 57.1 µM; further: potency means the concentration at half of the fitted maximal effect; nearly all actives have a fitted effect of over 50% in size
In short: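 20 nM human CYP3A4 with 25 uM Luciferin-PPXE (at KM) in 200 mM KPO4, preincubated 10 min with compound; NADPH regeneration started a 60 min RT reaction. Luciferin detected by luminescence, normalized to 57 uM ketoconazole as full inhibition.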

[16] = biological target: Cytochrome P450 2C19 (Homo sapiens) (UniProt P33261); assay: qHTS Assay for Inhibitors and Substrates of Cytochrome P450 2C19 (AID 899); settings: recombinant CYP2C19, luciferin-H EGE luminescence; series mostly up to 57.1 µM; further: potency means the concentration at half of the fitted maximal effect; nearly all actives have a fitted effect of over 60% in size
Sequence of Cytochrome P450 2C19 (Homo sapiens) (P33261 whole entry, looked up): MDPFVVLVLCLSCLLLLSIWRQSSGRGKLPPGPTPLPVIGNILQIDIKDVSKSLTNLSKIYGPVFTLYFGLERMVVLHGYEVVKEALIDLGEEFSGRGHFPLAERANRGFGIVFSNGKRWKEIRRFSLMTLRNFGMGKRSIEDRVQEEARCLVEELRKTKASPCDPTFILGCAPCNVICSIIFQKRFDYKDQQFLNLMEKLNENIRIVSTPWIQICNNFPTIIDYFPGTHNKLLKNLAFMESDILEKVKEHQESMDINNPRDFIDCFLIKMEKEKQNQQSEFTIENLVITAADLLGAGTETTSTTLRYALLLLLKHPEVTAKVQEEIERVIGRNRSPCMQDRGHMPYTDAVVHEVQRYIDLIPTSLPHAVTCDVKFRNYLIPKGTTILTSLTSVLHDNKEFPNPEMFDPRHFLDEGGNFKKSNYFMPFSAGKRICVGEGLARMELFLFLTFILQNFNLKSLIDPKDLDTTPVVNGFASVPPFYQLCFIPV
In short: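 5nM enzyme + 10uM Luciferin-H EGE (=KM), 50mM KPO4; cpd pin-transferred, 10 min 37C; NADPH regen, 60 min 37C; stopped w/ luciferin detection reagent, 20 min; luminescence. Normalized to 57uM ketoconazole (AC100).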

[17] = biological target: Ubiquitin carboxyl-terminal hydrolase 1 (Homo sapiens) (UniProt O94782); assay: Inhibitors of USP1/UAF1: Pilot qHTS (AID 504865); settings: purified USP1/UAF1, Ub-rhodamine cleavage fluorescence; series mostly up to 54.9 µM;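 further: rhodamine fluorescence freed from ubiquitin-rhodamine substrate followed over time; top concentration of the series differs between compounds; on the % scale 0 is the no-effect control and ±100 the full control effect; nearly all actives have a fitted effect of over 35% in size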
Sequence of Ubiquitin carboxyl-terminal hydrolase 1 (Homo sapiens) (O94782 whole entry, looked up): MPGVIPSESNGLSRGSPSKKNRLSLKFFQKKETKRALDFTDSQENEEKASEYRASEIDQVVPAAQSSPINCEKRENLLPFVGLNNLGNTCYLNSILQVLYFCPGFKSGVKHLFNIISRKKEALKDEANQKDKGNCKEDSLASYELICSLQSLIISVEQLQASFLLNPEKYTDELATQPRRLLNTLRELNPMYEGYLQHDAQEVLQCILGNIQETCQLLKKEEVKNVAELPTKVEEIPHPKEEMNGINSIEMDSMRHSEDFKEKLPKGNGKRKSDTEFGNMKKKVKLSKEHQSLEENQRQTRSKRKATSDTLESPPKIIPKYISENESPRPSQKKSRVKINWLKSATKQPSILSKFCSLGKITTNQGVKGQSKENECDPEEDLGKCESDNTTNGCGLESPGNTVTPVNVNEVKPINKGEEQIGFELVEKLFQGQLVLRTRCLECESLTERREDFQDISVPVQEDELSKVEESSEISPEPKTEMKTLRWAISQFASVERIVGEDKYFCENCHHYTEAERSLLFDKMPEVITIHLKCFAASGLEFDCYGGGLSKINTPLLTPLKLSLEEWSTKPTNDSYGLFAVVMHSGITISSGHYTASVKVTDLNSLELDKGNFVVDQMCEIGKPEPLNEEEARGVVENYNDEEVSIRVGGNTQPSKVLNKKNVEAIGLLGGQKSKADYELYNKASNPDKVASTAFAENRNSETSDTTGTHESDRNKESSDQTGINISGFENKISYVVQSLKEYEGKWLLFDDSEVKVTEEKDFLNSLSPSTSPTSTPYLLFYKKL
In short: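 USP1/UAF1 complex (1nM) preincubated with compound 15 min at room temperature, then Ub-Rho substrate (150nM final) added. Fluorescence read kinetically at 480/540 nm, 6 reads every 60 seconds. Buffer: 50mM HEPES pH 7.8, 0.5mM EDTA, 0.1 mg/ml BSA, 1mM TCEP, 0.01% Tween-20.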

[18] = qHTS Assay for Identification of Small Molecule Agonists for Hypoxia Response Element Signaling Pathway (AID 914; active means well fitted activation curve with a large enough effect in the signal ratio, with a control signal flat, not every such curve was filed as active; the % refers to the signal ratio; further: potency means the concentration at half of the fitted maximal effect; on activation: % of control where 0% means no effect); settings: ME-180 (cervical carcinoma) HRE-bla reporter, beta-lactamase ratio, CoCl2, 17 h; activation: active compounds read high
In short: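 A beta-lactamase reporter under hypoxia response element control in ME-180 cells served as the system. Compound titrations plus EC50 CoCl2 ran 17 h at 37 degrees Celsius; AC50 values were fitted from %Activity.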

[19] = biological target: Cytochrome P450 2D6 (Homo sapiens) (UniProt P10635); assay: qHTS Assay for Inhibitors and Substrates of Cytochrome P450 2D6 (AID 891); settings: recombinant CYP2D6, luciferin-ME EGE luminescence; series mostly up to 57.1 µM; further: potency means the concentration at half of the fitted maximal effect; nearly all actives have a fitted effect of over 60% in size
In short: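 Human CYP2D6 (5 nM) with 30 uM Luciferin-ME EGE (at Km) in 100 mM KPO4, compound preincubated 10 min, then NADPH regeneration system for 60 min at room temperature. Luciferin read by luminescence; normalized to 1.43 uM quinidine.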

SMILES | Potency [1] [µM] | activity change, negative = inhibition [2] [%] | Potency [3] | activity change, negative = inhibition [4] [%] | activity, negative = inhibition [5] [%] | Potency [6] [µM] | Potency [7] [µM] | Potency [8] | Potency [9] | Potency [10] | Potency [11] | Potency [12] | outcome [13] | Potency [14] | Potency [15] | Potency [16] | Potency [17] | Potency [18] | Potency [19] | activation [18] [%]
COc1ccccc1CNc1cc(-c2ccccc2C)ncn1 | > 11.4 | -17.3 | 5.01 µM (active) | -18.6 | 14.3 | > 46 | > 46 | inactive | inactive | inactive | inactive | inactive | inactive |  |  |  |  |  |  | 
COc1ccccc1CNc1ccnc(-c2cccc(C#N)c2)n1 | > 11.4 | -13.8 | 0.794 µM (active) | 8.07 | -11.8 | > 46 |  | inactive | inactive | 7.94 µM (active) | 7.94 µM (active) | 3.16 µM (active) | inactive | inactive | 3.98 µM (active) | 3.98 µM (active) | inactive |  |  | 
Cc1nc2cnc(N(C)C)nc2n(-c2ccccc2)c1=O | > 11.4 | -7.75 | 2 µM (active) | 9.3 | -16.5 | > 46 | > 46 | inactive |  | inactive | inactive | inactive | inactive | inactive |  |  |  |  |  | 
COc1ncc2nc(C)c(=O)n(-c3ccccc3)c2n1 | > 11.4 | -2.25 | 5.01 µM (active) |  | -8.97 | > 9.22 | > 46 | inactive | inactive | inactive | inactive | inactive | inactive | inactive |  |  | inactive |  |  | 
COCCn1c(=O)c(-c2ccc(F)cc2)nc2cnc(N(C)C)nc21 | > 11.4 | -1.02 | 2 µM (active) | 10.7 |  | > 9.22 | > 46 |  |  | inactive | inactive | inactive | inactive | 1.58 µM (active) |  |  | inactive |  |  | 
O=c1c(-c2ccc(Cl)cc2)nc2cnc(Nc3ccccc3)nc2n1C[C@H]1CCCO1 | > 11.4 | -8.65 | 12.6 µM (active) | -7.53 |  | > 9.22 | > 46 | inactive |  | inactive | inactive | inactive | inactive |  |  |  | inactive | 0.126 µM (active) |  | 
Cc1cccc(CNc2ncncc2-c2ccccc2Cl)c1 | > 11.4 | -12.3 | 3.16 µM (active) |  | -14.1 | > 46 | > 46 | inactive | inactive | inactive | inactive | inactive | inactive |  | 0.199 µM (active) |  | inactive |  | 2 µM (active) | -10.3
CN(Cc1ccco1)c1ccnc(-c2cccc(C#N)c2)n1 | > 11.4 | -18.2 | 0.398 µM (active) |  | 2.59 | > 46 | > 46 | inactive | inactive | 14.1 µM (active) | 15.8 µM (active) | 14.1 µM (active) | inactive | inactive |  |  | inactive |  |  | 
COc1ccc(CNc2nc(-c3c(C)noc3C)nc3ccccc23)c(OC)c1 | > 2.29 | 5.92 | 0.794 µM (active) |  |  | > 46 | > 46 | inactive | inactive | inactive | inactive | inactive | inactive |  | 2.51 µM (active) | 3.16 µM (active) |  |  |  | 
CN(C)c1ncc2nc(-c3ccc(Cl)cc3)c(=O)n(C)c2n1 | > 11.4 | 24.8 | 1.58 µM (active) |  |  | > 9.22 | > 46 | inactive |  | inactive | inactive | inactive | inactive | inactive |  |  | inactive |  |  | 
COc1cccc(Cn2c(=O)c(-c3ccc(F)cc3)nc3cncnc32)c1 | > 11.4 | -16.6 |  | -9.33 | -13.6 | > 9.22 | > 46 | inactive |  | inactive | inactive | inactive | inactive |  |  |  | inactive |  |  | 
COc1cccc(Cn2c(=O)c(-c3ccc(Cl)cc3)nc3cncnc32)c1 | > 11.4 | -9.78 |  | -4.86 | -0.792 | > 9.22 | > 46 | inactive |  | inactive | inactive | inactive | inactive |  |  |  | inactive |  |  | 
